POLI inh – DNA polymerase iota (human) inhibition; Pol iota fluorescent replication assay, 10 min; Potency, µM (top dose mostly 115 µM), usual class: inhibitors; 1% of 390,000 active; AID 588590
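Fluorescent replication assay read twice, at 0 min and 10 min after adding 50 nM (final) substrate. Enzyme (10 nM) and compounds were first incubated 15 min at room temperature; enzyme-free buffer wells were negative controls.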
WRN helicase inh – WRN helicase (human) inhibition; Q14191; WRN helicase unwinding, fluorescent forked duplex, kinetic; Potency, µM (doses to about 114 µM), actives largely listed as inhibitors; 0.46% of 360,000 active; further: nearly all actives have a fitted effect of over 55% in size
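Primary qHTS, 1536-well format. 20 nM WRN + compound, 15 min RT; start with 100 nM forked fluorophore/quencher duplex, 2 mM ATP (final); kinetic read ex 525/em 598 nm.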
POLB inh – DNA polymerase beta (human) inhibition. P06746. Pol beta primer extension/strand displacement, fluorescence kinetic. Potency, µM (doses to about 114 µM), usual class: inhibitors. 1.3% of 340,000 active
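Homogeneous kinetic assay of primer extension and strand displacement by 10 nM Pol beta, preincubated 15 min at room temperature with compound before 50 nM substrate (final) was added. Read at 0 and 10 min; four-parameter Hill fit.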
FEN1 inh – inhibitors of human flap endonuclease 1 | 0.35% of 390,000 active | AID 588795 | P39748 | Recombinant FEN1 flap cleavage, fluorescence, 15 min | Potency, µM (top dose mostly 114 µM), hits mostly inhibitors; further: nearly all actives have a fitted effect of over 65% in size
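In this screen, 50 nM flap DNA substrate was added to 10 nM FEN1 pretreated with compound for 15 min at room temperature; cleavage was followed with reads at 0 and 15 min, and Hill fitting gave concentration–response parameters.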
POLK inh – blocks human DNA polymerase kappa activity; purified Pol kappa, fluorescent DNA synthesis assay, 10 min; 0.53% of 400,000 active; Q9UBT6; Potency, µM (titrated, usually from 107 µM), actives largely listed as inhibitors
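10 nM Pol kappa was preincubated with compounds for 15 min at room temperature. Reaction started with 50 nM (final) substrate. Fluorescence read kinetically at 0 and 10 min.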
Pol eta inh – inhibitors of human DNA polymerase eta | recombinant Pol eta, fluorescent DNA replication assay | 1.2% of 390,000 active | Potency, µM (doses to about 114 µM), usual class: inhibitors | Q9Y253
Target sequence (Q9Y253 whole entry, looked up): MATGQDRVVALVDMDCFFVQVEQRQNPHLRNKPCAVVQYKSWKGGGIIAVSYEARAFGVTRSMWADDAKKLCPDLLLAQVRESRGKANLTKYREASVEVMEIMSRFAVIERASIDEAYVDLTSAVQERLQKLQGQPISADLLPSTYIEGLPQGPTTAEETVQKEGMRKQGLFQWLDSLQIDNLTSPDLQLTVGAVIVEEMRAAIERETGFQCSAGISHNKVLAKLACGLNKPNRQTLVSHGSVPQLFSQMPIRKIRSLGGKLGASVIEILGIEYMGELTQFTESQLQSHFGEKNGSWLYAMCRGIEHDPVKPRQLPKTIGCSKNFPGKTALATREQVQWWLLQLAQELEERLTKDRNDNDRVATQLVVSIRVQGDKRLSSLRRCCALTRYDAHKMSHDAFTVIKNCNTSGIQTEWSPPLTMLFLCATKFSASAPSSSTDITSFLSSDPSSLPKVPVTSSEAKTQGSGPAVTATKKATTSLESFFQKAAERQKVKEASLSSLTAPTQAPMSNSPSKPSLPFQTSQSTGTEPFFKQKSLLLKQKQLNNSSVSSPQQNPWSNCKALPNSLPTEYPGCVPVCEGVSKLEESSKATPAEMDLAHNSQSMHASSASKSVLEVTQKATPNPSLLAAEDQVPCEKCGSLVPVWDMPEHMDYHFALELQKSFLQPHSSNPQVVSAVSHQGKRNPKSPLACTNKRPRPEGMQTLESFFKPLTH
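Fluorescent replication assay: 50 nM final substrate added after a 15 min room-temperature compound preincubation with 10 nM enzyme. Signal taken at 0 min and again at 10 min.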
Numbers stand for hits; . = inactive; ? = inconclusive; / = no result given; ! = not confirmed by another sample; [ ] = dose if it differs, or a comment. Hits are enriched below; roughly 2.4% of the tested compounds scored in any of these assays. The call rests on the fitted dose curve; in most records, active means well fitted curve in the direction sought with a large enough effect; inconclusive means small, poorly fitted or top-dose-only effect, or another doubt; inactive means no such curve, though single readings can be large; an effect the other way counts as inactive or inconclusive.

SMILES	POLI inh	WRN helicase inh	POLB inh	FEN1 inh	POLK inh	Pol eta inh
COc1cc(N)c(Cl)cc1C(=O)OCCN1CCCCC1	.	/	.	11µM	.	.
Cc1cc(C(=O)COC(=O)c2ccco2)c(C)n1Cc1ccco1	?	.	.	.	?	?
CCNc1ncc2nc(-c3cc(F)cc(F)c3)c(=O)n(C3CC3)c2n1	/	/	/	/	.	/
CC(C)CCN(Cc1ccco1)C(=O)Cn1ncc2c([nH]c3ccccc32)c1=O	.	/	.	.	.	.
O=C(CSC1=NCCS1)Nc1nc2c(s1)CCCC2	.	.	56.2µM	.	.	.
Cc1ccc(-n2ncc(C(=O)NC3CCCCC3)c2C2CCN(C(=O)OC(C)(C)C)CC2)cc1	.	/	.	.	.	.
COc1ccc2cc3[n+](cc2c1O)CCc1cc2c(cc1-3)OCO2	/	50.1µM	/	/	/	/
Cc1cccc(C2C3=C(Nc4[nH]n(-c5ccccc5)c(=O)c42)c2ccccc2C3=O)c1 (configuration not stated)	?	.[11.6 µM]	?	?	?	13µM
Cc1occc1C(=O)NCCc1ccc(Cl)cc1	.	.	.	.	.	.
C#CCNC(=O)C1=C[C@@H](c2ccc3c(c2)OCO3)C[C@@H](OCCCCO)O1	50µM	.	/	.	.	?
N[C@@H](C(=O)O)[C@@H](CC(=O)O)c1ccc(Cl)cc1	/	/	/	/	.[19.4 µM]	/
Cc1ccc2nc(-c3ccc(SCC(=O)Nc4ccc5c(c4)OCCO5)nc3)[nH]c2c1	?	.	14.1µM	.	.	?
N#C/C(=C\c1ccc(-c2ccc(C(=O)O)cc2)o1)C(=O)NCC1CCCO1 (configuration not stated)	?	.	16µM	.	?	13µM
CC(C)CCNC(=O)C1CCC(Cn2c(=O)c3sccc3n(CC(=O)NC(C)C)c2=O)CC1 (configuration not stated)	.	/	.	.	.	.
N#C/C(=C\c1ccc(-c2cc(Cl)ccc2Cl)o1)C(=O)Nc1cccc2ncccc12	/	/	/	?	.	/
O=C(Nc1ccc2nc(-c3ccco3)c(-c3ccco3)nc2c1)NC1CC1	1.3µM	10µM	3.5µM	50µM	10µM	1.3µM
Cc1ccc2nc(N/N=C\c3ccc([N+](=O)[O-])o3)nc(-c3ccccc3)c2c1	?	.	28µM	.	.	?
COc1cccc(NS(=O)(=O)c2ccc3c(c2)CCCN3C(C)=O)c1	.	.	79µM	.	.	.
Cc1cc(C)cc(NC(=O)c2ccc3oc(=O)c(S(=O)(=O)c4ccc(F)cc4)cc3c2)c1	.	/	.	.	.	.
COc1ccc(C)cc1NC(=O)Cn1c(=O)cc(C)c2c(C)nn(C)c21	.	/	.	.	.	/
O=C1N=c2ccc(Br)cc2=C1c1sc(=S)n(NS(=O)(=O)c2ccccc2)c1O	.	.[11.6 µM]	.	79µM	.	.
O=C(NNc1c2ccccc2nc2ccccc12)c1ccc(O)cc1	.	.[11.6 µM]	79µM	?	.	.
COc1ccc(-c2cc3ccccc3oc2=O)cc1NC(=O)c1ccc([N+](=O)[O-])o1	.	.	?	.	.	?
CN1CCN(c2cc(N3CCN(C(=O)c4ccco4)CC3)c3c4c(onc24)-c2ccccc2C3=O)CC1	?	?	.	?	.	?
CSc1nc(NCCN(C)C)c2sc3nc(-c4ccco4)c4c(c3c2n1)CCC4	?	.	/	?	.	?
SMILES	POLI inh	WRN helicase inh	POLB inh	FEN1 inh	POLK inh	Pol eta inh
CCOC(=O)c1ccc(S(=O)(=O)Nc2nc3cc(S(=O)(=O)NC4=NCCCCC4)ccc3s2)cc1	14.1µM	?	.	.	.	.
NC(=O)c1ccsc1NC(=O)COC(=O)c1c(F)cccc1Cl	.	.	/	.	.	.
COc1cc(N=c2ssnc2Cl)c(OC)cc1Cl	20µM	56.2µM!	.	?	.	.
C=CCn1c(NC(=O)c2ccccc2Cl)c(C#N)c2nc3ccccc3nc21	?	.[11.6 µM]	.	?	.	32µM
Cc1[nH][nH]c(=O)c1C(c1c(C)[nH][nH]c1=O)c1cn(Cc2ccccc2Cl)c2ccccc12	5.62µM	.	.	.	.	?
COC1=CC(=O)C(O)=C/C1=C\C=C\c1ccccc1	/	/	/	/	.	/
Cc1nnc(N/N=C/c2ccco2)n1N	10µM	.	.	.	.	.
Cc1nc2cc(N3CCOCC3)c(NC(=O)C3CC3)cc2c(=O)n1Cc1ccccc1	?	.	.	.	?	20µM
COc1ccc(/C=N/Nc2ncc(-c3ccccc3)cn2)c(OC)c1	25.1µM	.[11.6 µM]	?	.	.	.
CSc1nc(N)c2ncn([C@@H]3O[C@H](COP(=O)(O)OP(=O)(O)O)C(O)[C@H]3O)c2n1 (some centres not stated)	/	/	/	/	.	/
O=C(NCCCN1CCOCC1)c1cc(-c2ccc(F)cc2)nc2ccccc12	.	.	/	.	.	.
CC(=O)NC1CCCC1C#N (configuration not stated)	.	/	/	.	.	/
CC1=NN(c2ccccc2)C(=O)C1C(=O)c1cc([N+](=O)[O-])cc([N+](=O)[O-])c1 (configuration not stated)	16µM	.	.	.	.	.
CC(=O)NC1C(=O)N(CCN2CCOCC2)c2ccc(C)cc21 (configuration not stated)	.	.	?	?	.	25µM
COc1ccc(CCN2CC(C(=O)NCCc3ccc(C)cc3)CC2=O)cc1OC (configuration not stated)	79µM	.	?	.	?	?
Cc1ccc(-n2ccc(=O)c(C(=O)Nc3ccc(S(=O)(=O)Nc4nccc(C)n4)cc3)n2)cc1	?	.	.	.	.	39.8µM
N#Cc1ccc(NC(=O)C2Cc3ccccc3CN2S(=O)(=O)c2ccc(F)cc2)cc1 (configuration not stated)	.	/	.	.	.	/
Cc1nc2nc(NC(=O)C(C)(C)C)[nH]n2c(=O)c1Cc1ccccc1	.	/	.	.	.	.
Cc1c(C2(c3cc(C(C)C)c(O)c(Br)c3C)OS(=O)(=O)c3ccccc32)cc(C(C)C)c(O)c1Br	?	/	/	?	.	/
Cc1ccc(C)c(Cn2c(=O)n(CCCC(=O)NCc3ccc4c(c3)OCO4)c(=O)c3sccc32)c1	.	/	.	.	.	.
COc1ccc(NC(=O)Cn2ccn(Cc3ccccc3)c(=O)c2=O)cc1Cl	.	/	?	.	.	.
Cc1cc(=O)c2cc(C(=O)Nc3ccc(C)c(C)c3)ccc2[nH]1	.	/	.	.	.	.
CCCCOC(=O)c1cccc(NC(=O)c2cc3ccccc3o2)c1	.	/	.	.	.	.
COc1cc(/C=C/C(=O)O)cc(S(=O)(=O)NCc2ccco2)c1OC	.	.	.	.	.	.
Cc1ccc(-n2c(O)c(/C=N/c3ncn[nH]3)c3ccccc3c2=O)cc1	.	?	13µM	.	.	.
O=C1CCCC2=C1C1O[C@](c3ccsc3)(Cc3c1ccc1ccccc31)O2	/	/	3.98µM	/	/	/
COc1ccc(C(=O)c2ccc(C)cc2)c(OC)c1OC	.	.	/	.	.	.
O=C(C=Cc1ccccc1)CC(c1ccccc1)N1CCOCC1 (configuration not stated)	20µM	.[11.6 µM]	/	.	.	?
CCOC(=O)CS(=O)(=O)c1nc(-c2ccc(F)cc2)cc(C(F)(F)F)n1	.	50µM	.	.	.	.
C=CCn1c(COc2cccc(C)c2)nnc1SCC(=O)NC(=O)NCc1ccco1	71µM	.[11.6 µM]	20µM	.	?	?
